According to PubChem BioAssay (EPA / NIEHS):
Several values for one entry are separate records, joined by “and”; a condition that tells them apart may be missing. Equal entries are not always repeated. Results filed as inconclusive are left out. Some compounds were tested as several samples or in several runs, with calls that do not always agree. Activity calls are given as the source filed them. The calls were made as follows, unless noted: active = hit-call score of the fitted dose curve at least 0.9, where 1 is the maximum; inactive = score below 0.9.

Tests used:
[1] = target: human Peroxisome Proliferator-activated Receptor alpha (PPARa), PPARA (gene 5465) (UniProt Q07869); test: ATG_PPARa_TRANS: Attagene TRANS-FACTORIAL HepG2 Assay for human Peroxisome Proliferator-activated Receptor alpha (PPARa) (AID 2283001; active = hit-call score of the fitted dose curve at least 0.9, where 1 is the maximum)
Chain of human Peroxisome Proliferator-activated Receptor alpha (PPARa), PPARA (gene 5465) (Q07869 whole entry, looked up, the tested form may be a part): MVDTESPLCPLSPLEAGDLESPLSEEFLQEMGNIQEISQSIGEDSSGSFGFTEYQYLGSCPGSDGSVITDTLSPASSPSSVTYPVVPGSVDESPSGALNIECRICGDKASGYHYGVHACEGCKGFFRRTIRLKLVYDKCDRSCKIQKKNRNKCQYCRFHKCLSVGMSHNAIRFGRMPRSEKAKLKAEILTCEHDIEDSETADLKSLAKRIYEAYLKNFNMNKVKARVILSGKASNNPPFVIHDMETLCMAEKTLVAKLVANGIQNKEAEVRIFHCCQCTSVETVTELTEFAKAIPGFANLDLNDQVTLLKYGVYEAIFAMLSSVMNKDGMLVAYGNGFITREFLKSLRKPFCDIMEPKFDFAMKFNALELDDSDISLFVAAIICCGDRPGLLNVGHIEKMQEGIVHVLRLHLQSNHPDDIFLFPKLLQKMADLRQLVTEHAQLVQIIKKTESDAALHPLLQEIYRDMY
Procedure, shortened: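 Gain-of-signal endpoint: reporter mRNA induction relative to DMSO, detected by fluorescent RT-PCR and capillary electrophoresis. HepG2 cells transiently carried GAL4-UAS-driven reporter units plus NR-Gal4 fusion; exposure lasted 24 h.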

[2] = BSK_3C_Proliferation: Cell Proliferation Assessment in the BioMAP Diversity Plus: 3C Assay (AID 2283006); details: primary human endothelial cells (HUVEC);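 as to AC50: potency may reflect either rise or fall in cell number versus DMSO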
Procedure, shortened: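 Read-out is total protein by SRB absorbance at 560 nm, taken as a proxy for relative cell number. Primary human umbilical vein endothelium cultured below confluence was dosed for 48 h, TCA-fixed and SRB-stained; curves were fitted bidirectionally versus DMSO.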

[3] = target: human RAR-related Orphan Receptor gamma (RORg), RORC (gene 6097) (UniProt P51449); test: ATG_RORg_TRANS: Attagene TRANS-FACTORIAL HepG2 Assay for human RAR-related Orphan Receptor gamma (RORg) (AID 2283011; active = hit-call score of the fitted dose curve at least 0.9, where 1 is the maximum;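 as to AC50: potency for induction of reporter transcripts above DMSO so activators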)
Chain of human RAR-related Orphan Receptor gamma (RORg), RORC (gene 6097) (P51449 whole entry, looked up, the tested form may be a part): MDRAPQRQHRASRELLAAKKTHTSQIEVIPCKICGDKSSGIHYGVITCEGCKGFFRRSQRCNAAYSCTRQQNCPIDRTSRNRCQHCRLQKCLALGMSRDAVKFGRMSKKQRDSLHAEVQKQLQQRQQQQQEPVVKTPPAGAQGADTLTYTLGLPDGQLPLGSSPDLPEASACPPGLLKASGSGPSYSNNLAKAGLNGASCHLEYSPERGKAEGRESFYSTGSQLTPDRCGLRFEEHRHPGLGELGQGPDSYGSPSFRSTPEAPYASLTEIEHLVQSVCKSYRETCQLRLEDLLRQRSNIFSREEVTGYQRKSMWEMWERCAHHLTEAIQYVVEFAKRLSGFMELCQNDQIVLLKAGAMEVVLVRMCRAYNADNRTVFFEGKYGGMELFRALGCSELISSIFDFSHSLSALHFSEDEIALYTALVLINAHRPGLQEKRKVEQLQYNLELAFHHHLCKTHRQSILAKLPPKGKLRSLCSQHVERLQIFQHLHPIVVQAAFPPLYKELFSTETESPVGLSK
Procedure, shortened: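 Reporter transcripts from a transfected RORg-GAL4 chimera in HepG2 cells were quantified 24 h after dosing by RT-PCR, 6-FAM labelling, HpaI digestion and capillary electrophoresis; increases over DMSO baseline were fitted.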

[4] = target: Retinoic acid receptor RXR-alpha (Homo sapiens) (UniProt P19793); test: ATG_RXRa_TRANS: Attagene TRANS-FACTORIAL HepG2 Assay for human Retinoid X Receptor alpha (RXRa) (AID 2283012; active = hit-call score of the fitted dose curve at least 0.9, where 1 is the maximum)
Chain of Retinoic acid receptor RXR-alpha (Homo sapiens) (P19793 whole entry, looked up, the tested form may be a part): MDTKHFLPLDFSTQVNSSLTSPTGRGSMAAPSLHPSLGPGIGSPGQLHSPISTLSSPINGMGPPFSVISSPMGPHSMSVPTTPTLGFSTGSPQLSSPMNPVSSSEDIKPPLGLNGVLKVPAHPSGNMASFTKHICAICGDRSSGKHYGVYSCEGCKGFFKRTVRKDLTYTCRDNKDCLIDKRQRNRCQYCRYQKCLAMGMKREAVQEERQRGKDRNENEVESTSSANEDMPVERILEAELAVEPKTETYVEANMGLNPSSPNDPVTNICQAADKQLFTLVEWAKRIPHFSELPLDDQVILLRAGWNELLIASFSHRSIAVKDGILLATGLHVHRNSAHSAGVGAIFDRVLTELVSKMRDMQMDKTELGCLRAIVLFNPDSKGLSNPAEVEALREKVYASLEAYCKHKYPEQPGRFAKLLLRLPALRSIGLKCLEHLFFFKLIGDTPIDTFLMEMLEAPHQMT
Procedure, shortened: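 Transient transfection of human HepG2 with multiple GAL4-UAS reporter constructs; 24 h compound exposure; total RNA isolated, reverse-transcribed, PCR-amplified, 6-FAM labelled, HpaI-cut, resolved by capillary electrophoresis. Positive-direction fit versus DMSO.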

[5] = read-out: E-selectin (Homo sapiens) (UniProt P16581); test: BSK_3C_Eselectin: BioMAP Diversity Plus: 3C Assay for Eselectin Biomarker Activity (AID 2283015); details: primary human endothelial cells (HUVEC); actives raise or lower the signal
Procedure, shortened: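 E-selectin ELISA readout, fitted bidirectionally relative to DMSO, taken 24 h post-dosing in HUVEC cultures of the 3C system. Overt cytotoxicity tracked with sulforhodamine B staining of parallel wells.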

[6] = read-out: Interleukin-1 alpha (IL1a), IL1A (gene 3552); test: BSK_BE3C_IL1a: BioMAP Diversity Plus: BE3C Assay for Interleukin-1 alpha (IL1a) Biomarker Activity (AID 2283016); details: primary human bronchial epithelial cells; actives raise or lower the signal
Procedure, shortened: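 BE3C primary human bronchial epithelium; cpd 24 h; IL-1a by ELISA; bidirectional fit vs DMSO; parallel SRB (0.1% SRB, 10% TCA fix, 560 nm) for cytotoxicity.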

[7] = read-out: Monocyte Chemoattractant Protein-1 (MCP1), CCL2 (gene 6347); test: BSK_3C_MCP1: BioMAP Diversity Plus: 3C Assay for Monocyte Chemoattractant Protein-1 (MCP1) Biomarker Activity (AID 2283017); details: primary human endothelial cells (HUVEC); actives raise or lower the signal
Procedure, shortened: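 MCP-1 was measured by ELISA 24 h after dosing in primary HUVEC 3C cultures and fitted in both directions relative to DMSO; cytotoxicity was checked by SRB total-protein staining in parallel wells.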

[8] = read-out: Monocyte Chemoattractant Protein-1 (MCP1), CCL2 (gene 6347); test: BSK_4H_MCP1: BioMAP Diversity Plus: 4H Assay for Monocyte Chemoattractant Protein-1 (MCP1) Biomarker Activity (AID 2283018); details: primary human endothelial cells (HUVEC); actives raise or lower the signal
Procedure, shortened: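 ELISA read-out of MCP-1 from human vascular endothelial primary cells taken at 24 hours after compound exposure. Activity was fitted in both directions relative to DMSO, which served as negative control.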

[9] = read-out: Human Leukocyte Antigen - DR isotype (HLADR), HLA-DRA (gene 3122); test: BSK_3C_HLADR: BioMAP Diversity Plus: 3C Assay for Human Leukocyte Antigen - DR isotype (HLADR) Biomarker Activity (AID 2283019); details: primary human endothelial cells (HUVEC); actives raise or lower the signal
Procedure, shortened: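 Bidirectional fitting against DMSO was applied to the HLA-DR ELISA signal from human umbilical vein endothelial cells, 24 h post-dose. Cytotoxicity came from parallel SRB total-protein staining; 3C proliferation was counted by SRB at 48 h.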

[10] = read-out: Monokine induced gamma interferon (MIG), CXCL9 (gene 4283); test: BSK_3C_MIG: BioMAP Diversity Plus: 3C Assay for Monokine induced gamma interferon (MIG) Biomarker Activity (AID 2283021); details: primary human endothelial cells (HUVEC); actives raise or lower the signal;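 as to AC50: MIG protein level measured by immunoassay in the treated endothelial cultures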
Procedure, shortened: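 Read-out is ELISA detection of MIG on human umbilical vein endothelial cells, taken 24 h after dosing. Gain or loss of signal was scored relative to DMSO controls using bidirectional curve fitting.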

[11] = target: Peroxisome proliferator-activated receptor gamma (Homo sapiens) (UniProt P37231); test: ATG_PPARg_TRANS: Attagene TRANS-FACTORIAL HepG2 Assay for human Peroxisome Proliferator-activated Receptor-gamma (PPARg) (AID 2283007; active = hit-call score of the fitted dose curve at least 0.9, where 1 is the maximum)
Chain of Peroxisome proliferator-activated receptor gamma (Homo sapiens) (P37231 whole entry, looked up, the tested form may be a part): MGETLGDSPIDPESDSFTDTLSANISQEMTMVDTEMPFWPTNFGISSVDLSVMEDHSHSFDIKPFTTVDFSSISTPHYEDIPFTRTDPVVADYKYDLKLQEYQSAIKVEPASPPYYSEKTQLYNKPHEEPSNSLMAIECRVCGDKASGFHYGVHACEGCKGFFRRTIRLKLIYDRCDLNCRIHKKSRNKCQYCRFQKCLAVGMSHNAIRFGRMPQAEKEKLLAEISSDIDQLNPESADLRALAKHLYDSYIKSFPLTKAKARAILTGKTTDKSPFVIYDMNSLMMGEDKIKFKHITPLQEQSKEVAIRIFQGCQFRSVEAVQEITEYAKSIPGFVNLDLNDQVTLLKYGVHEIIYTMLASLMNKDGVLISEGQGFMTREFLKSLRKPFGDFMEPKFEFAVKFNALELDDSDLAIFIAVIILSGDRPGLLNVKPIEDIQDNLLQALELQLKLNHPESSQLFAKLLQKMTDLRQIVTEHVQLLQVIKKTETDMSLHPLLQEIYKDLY
Procedure, shortened: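 After 24 h of chemical exposure, transfected HepG2 cells carrying PPARγ-Gal4 chimera reporter constructs are lysed for RNA. Reporter transcripts are measured by RT-PCR and capillary electrophoresis with fluorescent labelling, and gain of signal is fitted versus DMSO.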

[12] = target: Nuclear receptor subfamily 1 group I member 2 (Homo sapiens) (UniProt O75469); test: ATG_PXR_TRANS: Attagene TRANS-FACTORIAL HepG2 Assay for human Pregnane X Receptor (PXR) (AID 2283008; active = hit-call score of the fitted dose curve at least 0.9, where 1 is the maximum)
Chain of Nuclear receptor subfamily 1 group I member 2 (Homo sapiens) (O75469 whole entry, looked up, the tested form may be a part): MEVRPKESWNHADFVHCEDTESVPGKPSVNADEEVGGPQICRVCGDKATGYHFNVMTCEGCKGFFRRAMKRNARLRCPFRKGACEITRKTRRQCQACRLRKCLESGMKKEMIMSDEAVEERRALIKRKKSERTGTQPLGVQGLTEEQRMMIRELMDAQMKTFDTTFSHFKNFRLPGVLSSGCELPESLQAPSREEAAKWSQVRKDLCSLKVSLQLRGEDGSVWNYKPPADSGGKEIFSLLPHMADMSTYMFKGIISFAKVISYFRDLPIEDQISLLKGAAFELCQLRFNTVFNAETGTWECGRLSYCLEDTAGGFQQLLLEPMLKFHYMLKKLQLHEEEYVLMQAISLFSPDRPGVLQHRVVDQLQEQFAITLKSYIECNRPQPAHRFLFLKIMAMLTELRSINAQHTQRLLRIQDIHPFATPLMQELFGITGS
Procedure, shortened: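 HepG2 cells transiently transfected with multiple reporter units, here a PXR-GAL4 chimera driving a GAL4-UAS reporter; 24 h compound exposure. Reporter mRNA measured by RT-PCR, FAM labelling and capillary electrophoresis; gain of signal fitted against DMSO baseline.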

[13] = target: human Thyroid Receptor alpha (THRa1), THRA (gene 7067) (UniProt P10827); test: ATG_THRa1_TRANS: Attagene TRANS-FACTORIAL HepG2 Assay for human Thyroid Receptor alpha (THRa1) (AID 2283014; active = hit-call score of the fitted dose curve at least 0.9, where 1 is the maximum)
Chain of human Thyroid Receptor alpha (THRa1), THRA (gene 7067) (P10827 whole entry, looked up, the tested form may be a part): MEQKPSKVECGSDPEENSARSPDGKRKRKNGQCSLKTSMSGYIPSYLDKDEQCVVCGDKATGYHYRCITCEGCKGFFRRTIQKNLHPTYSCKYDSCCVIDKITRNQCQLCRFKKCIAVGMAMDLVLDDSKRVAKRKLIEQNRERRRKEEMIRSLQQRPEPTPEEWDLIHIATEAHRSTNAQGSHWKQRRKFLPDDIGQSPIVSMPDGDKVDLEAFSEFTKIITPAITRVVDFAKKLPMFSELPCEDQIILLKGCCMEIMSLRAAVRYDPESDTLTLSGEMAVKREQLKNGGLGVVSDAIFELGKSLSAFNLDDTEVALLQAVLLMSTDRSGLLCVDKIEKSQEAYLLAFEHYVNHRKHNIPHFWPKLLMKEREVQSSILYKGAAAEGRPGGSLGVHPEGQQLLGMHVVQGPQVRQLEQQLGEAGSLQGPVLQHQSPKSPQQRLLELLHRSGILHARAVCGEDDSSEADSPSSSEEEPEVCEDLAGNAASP
Procedure, shortened: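 Transcripts from GAL4-UAS-driven reporters, measured after 24 h compound exposure by RT-PCR plus capillary electrophoresis of 6-FAM-labeled fragments, were fitted for gain of signal relative to DMSO. Cells: transiently transfected HepG2 expressing NR-Gal4 chimeras.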

[14] = read-out: Interleukin-8 (IL8), CXCL8 (gene 3576); test: BSK_3C_IL8: BioMAP Diversity Plus: 3C Assay for Interleukin-8 (IL8) Biomarker Activity (AID 2283020); details: primary human endothelial cells (HUVEC); actives raise or lower the signal
Procedure, shortened: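 ELISA read-out of IL-8 from human umbilical vein endothelium, measured 24 h after chemical dosing. Activity is expressed relative to DMSO negative control, with both increases and decreases fitted.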

[15] = target: human Vitamin D Receptor (VDR), VDR (gene 7421) (UniProt P11473); test: ATG_VDR_TRANS: Attagene TRANS-FACTORIAL HepG2 Assay for human Vitamin D Receptor (VDR) (AID 2283022; active = hit-call score of the fitted dose curve at least 0.9, where 1 is the maximum)
Chain of human Vitamin D Receptor (VDR), VDR (gene 7421) (P11473 whole entry, looked up, the tested form may be a part): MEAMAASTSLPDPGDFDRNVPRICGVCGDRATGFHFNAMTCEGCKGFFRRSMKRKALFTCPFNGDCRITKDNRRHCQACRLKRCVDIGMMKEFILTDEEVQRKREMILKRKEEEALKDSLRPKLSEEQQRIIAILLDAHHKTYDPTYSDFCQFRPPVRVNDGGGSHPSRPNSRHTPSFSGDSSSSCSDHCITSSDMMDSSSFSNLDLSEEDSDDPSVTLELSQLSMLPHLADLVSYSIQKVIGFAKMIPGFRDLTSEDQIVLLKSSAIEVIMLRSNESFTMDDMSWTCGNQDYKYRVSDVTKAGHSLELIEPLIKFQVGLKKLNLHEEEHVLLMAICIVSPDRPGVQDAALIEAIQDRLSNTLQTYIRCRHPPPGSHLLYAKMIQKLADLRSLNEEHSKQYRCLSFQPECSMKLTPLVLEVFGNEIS
Procedure, shortened: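 Transactivation by an exogenous VDR-Gal4 chimera in transiently transfected HepG2 cells was measured as reporter transcript level 24 hours after chemical treatment. RT-PCR products were analysed by capillary electrophoresis and fitted in the positive direction relative to DMSO.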

[16] = read-out: Intercellular Adhesion Molecule 1 (ICAM1), ICAM1 (gene 3383); test: BSK_3C_ICAM1: BioMAP Diversity Plus: 3C Assay for Intercellular Adhesion Molecule 1 (ICAM1) Biomarker Activity (AID 2283003); details: primary human endothelial cells (HUVEC); actives raise or lower the signal
Procedure, shortened: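 ICAM-1 levels measured by ELISA after HUVEC cultures in the 3C system had been dosed for 24 h. Gain or loss of signal relative to DMSO was fitted in both directions.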

[17] = target: human Retinoid X Receptor beta (RXRb), RXRB (gene 6257) (UniProt P28702); test: ATG_RXRb_TRANS: Attagene TRANS-FACTORIAL HepG2 Assay for human Retinoid X Receptor beta (RXRb) (AID 2283013; active = hit-call score of the fitted dose curve at least 0.9, where 1 is the maximum)
Chain of human Retinoid X Receptor beta (RXRb), RXRB (gene 6257) (P28702 whole entry, looked up, the tested form may be a part): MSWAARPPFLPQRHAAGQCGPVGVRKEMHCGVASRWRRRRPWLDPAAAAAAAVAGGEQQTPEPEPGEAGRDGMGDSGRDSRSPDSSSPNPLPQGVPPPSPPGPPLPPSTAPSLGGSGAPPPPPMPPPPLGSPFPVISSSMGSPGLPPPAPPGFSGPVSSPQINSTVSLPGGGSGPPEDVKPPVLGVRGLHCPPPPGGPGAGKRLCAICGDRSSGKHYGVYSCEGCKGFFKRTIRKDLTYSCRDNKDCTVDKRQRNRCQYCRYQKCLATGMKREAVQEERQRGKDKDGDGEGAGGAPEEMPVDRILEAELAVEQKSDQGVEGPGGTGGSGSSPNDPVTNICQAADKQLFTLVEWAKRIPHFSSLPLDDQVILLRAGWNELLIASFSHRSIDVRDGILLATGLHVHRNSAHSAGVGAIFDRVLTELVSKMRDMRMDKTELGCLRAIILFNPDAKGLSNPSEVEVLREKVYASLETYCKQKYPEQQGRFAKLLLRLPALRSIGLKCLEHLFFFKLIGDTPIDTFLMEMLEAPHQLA
Procedure, shortened: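 Transfect HepG2 with GAL4-UAS multi-reporter constructs (chimeric NR-Gal4, TRANS format); dose compound 24 h; isolate RNA, RT-PCR, FAM primer extension, HpaI digest; quantify by capillary electrophoresis; positive direction vs DMSO.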

[18] = target: human Retinoic Acid Receptor gamma (RARg), RARG (gene 5916) (UniProt P13631); test: ATG_RARg_TRANS: Attagene TRANS-FACTORIAL HepG2 Assay for human Retinoic Acid Receptor gamma (RARg) (AID 2283009; active = hit-call score of the fitted dose curve at least 0.9, where 1 is the maximum)
Chain of human Retinoic Acid Receptor gamma (RARg), RARG (gene 5916) (P13631 whole entry, looked up): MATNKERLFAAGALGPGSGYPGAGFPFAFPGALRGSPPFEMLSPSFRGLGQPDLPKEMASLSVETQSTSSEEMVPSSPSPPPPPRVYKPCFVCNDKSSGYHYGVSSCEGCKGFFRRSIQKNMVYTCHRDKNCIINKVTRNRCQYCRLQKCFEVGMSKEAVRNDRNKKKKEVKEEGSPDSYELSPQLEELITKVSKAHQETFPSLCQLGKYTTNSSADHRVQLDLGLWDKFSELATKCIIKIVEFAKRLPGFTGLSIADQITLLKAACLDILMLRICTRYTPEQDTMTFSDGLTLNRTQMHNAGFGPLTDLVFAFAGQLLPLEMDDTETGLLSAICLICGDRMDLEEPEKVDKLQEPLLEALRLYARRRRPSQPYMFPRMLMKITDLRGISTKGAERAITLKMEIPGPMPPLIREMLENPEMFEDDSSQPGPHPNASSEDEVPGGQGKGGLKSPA
Procedure, shortened: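 Transient transfection of HepG2 with multi-reporter constructs, then 24 h chemical treatment. Total RNA isolated, reverse-transcribed, PCR-amplified, fluorescently labelled and resolved by capillary electrophoresis; activity scored as mRNA induction versus DMSO.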

[19] = target: human Peroxisome Proliferator-activated Receptor delta (PPARd), PPARD (gene 5467) (UniProt Q03181); test: ATG_PPARd_TRANS: Attagene TRANS-FACTORIAL HepG2 Assay for human Peroxisome Proliferator-activated Receptor delta (PPARd) (AID 2283002; active = hit-call score of the fitted dose curve at least 0.9, where 1 is the maximum)
Procedure, shortened: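 Measured quantity: GAL4-UAS reporter transcript induction in HepG2 after 24 h chemical dosing, with NR-Gal4 chimeras supplied by transient transfection. Detection by RT-PCR and capillary electrophoresis; upward fit against DMSO.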

[20] = target: human RAR-related Orphan Receptor beta (RORb), RORB (gene 6096) (UniProt Q92753); test: ATG_RORb_TRANS: Attagene TRANS-FACTORIAL HepG2 Assay for human RAR-related Orphan Receptor beta (RORb) (AID 2283010; active = hit-call score of the fitted dose curve at least 0.9, where 1 is the maximum)
Procedure, shortened: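 Readout is reporter-gene mRNA induction, detected as fluorescence after RT-PCR and capillary electrophoresis, fitted for gain of signal against DMSO controls. Transiently transfected HepG2 liver cells carrying GAL4-UAS reporter constructs were treated for 24 hours.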

Measured: AC50

Chain of E-selectin (Homo sapiens) (P16581 whole entry, looked up): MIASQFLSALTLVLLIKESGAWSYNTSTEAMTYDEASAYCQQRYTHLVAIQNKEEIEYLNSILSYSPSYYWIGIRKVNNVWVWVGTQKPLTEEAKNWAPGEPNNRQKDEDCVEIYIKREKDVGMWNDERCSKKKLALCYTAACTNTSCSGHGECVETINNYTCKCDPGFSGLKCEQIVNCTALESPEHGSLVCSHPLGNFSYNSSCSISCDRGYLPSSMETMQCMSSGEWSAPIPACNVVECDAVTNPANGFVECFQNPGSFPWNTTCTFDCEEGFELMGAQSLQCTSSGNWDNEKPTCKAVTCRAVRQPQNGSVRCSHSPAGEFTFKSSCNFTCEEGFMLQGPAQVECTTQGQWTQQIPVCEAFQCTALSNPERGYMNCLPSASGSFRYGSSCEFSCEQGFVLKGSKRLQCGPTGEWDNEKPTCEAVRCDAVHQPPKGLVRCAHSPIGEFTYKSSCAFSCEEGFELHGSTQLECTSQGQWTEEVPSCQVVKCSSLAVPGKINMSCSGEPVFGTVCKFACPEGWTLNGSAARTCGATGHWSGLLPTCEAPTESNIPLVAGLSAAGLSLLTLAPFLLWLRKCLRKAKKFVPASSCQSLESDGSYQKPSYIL

c1ccc2ncccc2c1
inactive: [1] | [2] | [3] | [4] | [5] | [6] | [7] | [8] | [9] | [10]

C=CCc1cc(S(=O)(=O)c2ccc(O)c(CC=C)c2)ccc1O
inactive: [1] | [4] | [13] | [8] | [15]
active: [2] 25.8 µM | [11] 9.21 µM | [12] 3.16 µM | [5] 20 µM | [6] 21.1 µM | [14] 12.4 µM | [10] 34.8 µM

c1ccc(C(O[C@@H]2CCCN(CCc3ccc4c(c3)OCO4)C2)c2ccccc2)cc1
active: [2] 28.5 µM | [11] 20.7 µM | [12] 0.916 µM | [8] 23.6 µM | [14] 25.9 µM
inactive: [16] | [3] | [17] | [13] | [5] | [6] | [10]

CCCCCCCCCC
active: [2] 0.781 µM
not listed: [9] | [11] | [12] | [13] | [16] | [18] | [19] | [20]
inactive: all other assays above

O=C(NO)C1(NS(=O)(=O)c2ccc(Oc3ccc(F)cc3)cc2)CCOCC1
active: [12] 31.7 µM
not listed: [1] | [7] | [9] | [14] | [17] | [19] | [20]
inactive: all other assays above

OC(O)(C(F)C(O)(O)C(F)(F)F)C(F)(F)F
active: [2] 27.3 µM | [11] 150 µM and 94.2 µM | [3] 220 µM and 106 µM
inactive: [19] | [16] | [2] | [12] | [18] | [4] | [17] | [5] | [6] | [8] | [14] | [10] | [15]

Cc1ccc(S(=O)(=O)NC(=O)NN2CCCCCC2)cc1
not listed: [3] | [7] | [13] | [14] | [16] | [19]
inactive: all other assays above

CCCCCCCC/C=C\CCCCCCCC(=O)OC[C@@H](O)[C@H]1OC[C@H](O)[C@H]1O
not listed: [12] | [16] | [19] | [20]
inactive: all other assays above

O=C(O)c1ccc2c(c1)nc(C(=O)NC1CCN(C3CC3)CC1)n2Cc1cc(-c2ccc(Cl)s2)on1
active: [11] 1.03 µM
inactive: [1] | [2] | [20] | [3] | [5] | [6] | [8] | [10]

COc1cc2c(c(OC)c1OC)-c1ccc(OC)c(=O)cc1[C@@H](NC(C)=O)CC2
active: [2] 0.148 µM | [9] 1.07 µM
not listed: [1] | [3] | [19] | [20]
inactive: all other assays above

CC(C)C(=O)Nc1ccc([N+](=O)[O-])c(C(F)(F)F)c1
active: [11] 49 µM | [12] 6.92 µM | [17] 13.3 µM | [13] 100 µM | [9] 34.1 µM
not listed: [1] | [3] | [15] | [18] | [19] | [20]
inactive: all other assays above

O=C(O)c1cccc(C(=O)O)c1
inactive: [1] | [2] | [4] | [13] | [5] | [6] | [8] | [10]
